For two compounds, Potency results are on record in PubChem BioAssay AID2733 (National Center for Advancing Translational Sciences (NCATS), 2010).

This experiment is described as follows: High Content Assay for Compounds that inhibit the Assembly of the Perinucleolar Compartment: PC3M Cytotoxicity. The conditions noted are these: PC3M cells, ATPLite luminescence viability, 24 h; series mostly up to 46.1 µM. From the text: High Content Assay for Compounds that inhibit the Assembly of the Perinucleolar Compartment
NIH Chemical Genomics Center [NCGC]
NIH Molecular Libraries Probe Centers Network [MLPCN]
Assay Submitter (PI): Sui Huang, Northwestern University, Feinberg School of Medicine, Cell and Molecular Biology, Chicago, Illinois.
The perinucleolar compartment (PNC) is a non-membrane-bound nuclear subdomain that is associated with but structurally distinct from the nucleolus. The PNC is a heritable trait, in which the number of PNCs per cell in daughter cells often mimics that of their mother cells. The PNC is heterogeneous in shape, is stable through interphase, disassembles during mitosis, and reassembles in early G1. The PNC is concentrated with newly synthesized RNA polymerase III (pol III) RNAs (MRP RNA, RNAse P H1 RNA, hY RNAs[hY1, 2, 5], Alu RNA, and SRP [7SL] RNA) and RNA binding proteins (nucleolin, PTB, CUG-BP, KSRP, Raver1, Raver2, and Rod).
Extensive in vitro studies have shown that the PNC is unique to tumor cells and preferentially forms in tumor cells derived from solid tissues. […]
5. Luminescencent signal was detected on a Viewlux CCD based imager (PerkinElmer) with a clear filter and a 30 second integration time. […]

Inconclusive results are not listed. Entries that show only a call come without a potency. Calls of active or inactive are those of the source. Calls come from the whole dose curve; as a rule, active = well fitted inhibition curve with a large enough effect; inconclusive = small, poorly fitted or top-dose-only effect; inactive = flat fitted curve, though single readings scatter.

As for `Cc1ccc(C(O)(C(=O)NNC(=O)CN2CCN(C)CC2)c2ccc(C)cc2)cc1`, the Potency entry was “inactive”.
For `Cc1c2ccncc2c(C)c2c1[nH]c1ccccc12`, the Potency is 31.6 µM (active).
